Measurements from PubChem BioAssay AID1259417 (TB Discovery Research, Infectious Disease Research Institute, 2018).
The whole screen tested about 1,100 compounds, of which about 760 (69%) were called active. The rule behind the calls is not given here. The set was probably picked from earlier hits. Some of the results follow.

Experiment: M. tuberculosis growth inhibition, HTS (AID 1259417);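 note: bacteria grown with compound for 5 days at 37 °C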
Details: stronger effect = higher value, concentration not given here
[1] = M. tuberculosis DsRed fluorescence growth inhibition
[2] = M. tuberculosis growth inhibition

Row | SMILES | inhibition [1] | inhibition [2]
1 | CCn1nnc(NC(=O)COc2ccc(C3CCCCC3)cc2)n1 | 37% (active) | 86.6%
2 | Cc1ccc(-c2nnc(NC(=O)c3c(F)cccc3F)o2)c(C)c1 | 2.49% (inactive) | -10.3%
3 | CC(C)(C)c1ccc(C(=O)Nc2nnc(-c3ccco3)o2)cc1 | 88.2% (active) | 89.7%
4 | CCCCNC(=O)c1cc2n(n1)C(C(F)(F)F)CC(c1ccccc1)N2 (stereo not drawn) | 95.4% (active) | 91.8%
5 | COc1ccc(C2CC(c3c(-c4ccccc4)c4cc(Br)ccc4[nH]c3=O)=NN2C(=O)c2ccccc2)cc1 (stereo not drawn) | 9.47% (inactive) | 8.15%
6 | COc1cc2cc(-c3nc4ccccc4[nH]3)c(N)nc2cc1OC | 93.9% (active) | 94%
7 | O=C(Nc1ncc(Cc2cccc(C(F)(F)F)c2)s1)c1cccs1 | 24.1% (inactive) | 23.5%
8 | O=C(OCc1nnc(-c2ccccc2)o1)c1cc(-c2cccs2)nc2ccccc12 | 83.3% (active) | 100%
9 | CC(Oc1ccc(C(=O)NC2CCCCC2)cc1)C(=O)OCc1ccccc1Cl (stereo not drawn) | 51% (active) | 69.4%
10 | COc1cc(NC(=O)C(Cl)Cl)c(OC)cc1Cl | 7.63% (inactive) | 4.68%
11 | CCOC(=O)COc1cccc(C=C2Oc3cc(OC)ccc3C2=O)c1 | 31.7% (active) | 54%
12 | O=C(Oc1ccc(Cl)cc1)c1ccc(S(=O)(=O)c2ccc(Cl)cc2)cc1 | 55.3% (active) | 74.8%
13 | Cc1nc(SCc2csc(C)n2)c2c3c(sc2n1)CCCC3 | 13.5% (inactive) | -7.63%
14 | COC(=O)COc1ccc(NC(=O)c2ccccc2I)cc1 | 61.7% (active) | 81.3%
15 | C=CCc1cc(C)ccc1OCCCn1ccnc1 | 92.4% (active) | 97.1%
16 | O=C(CSc1nnc(SCc2cccc3ccccc23)s1)Nc1ccccc1F | 3.26% (active) | 43.1%
17 | Brc1ccc(-c2nn(-c3ccccc3)cc2CNCc2ccccc2)cc1 | 23.1% (active) | 39.4%
18 | CCn1ccnc1CN(C)Cc1cn(-c2ccc(C)cc2)nc1-c1cccc(C)c1 | 14.8% (inactive) | 8.21%
19 | O=[N+]([O-])c1ccc(NCCNc2nc3ccccc3nc2N2CCOCC2)cc1 | 8.52% (inactive) | -3.69%
20 | CCOC(=O)C(C)Sc1nnc(NC(=O)c2ccc(C)c([N+](=O)[O-])c2)s1 (stereo not drawn) | -5.3% (inactive) | 0.339%
21 | CCOC(=O)Cn1cc(C#N)c2cccc(CC)c21 | 14.1% (active) | 56.3%

Row | SMILES | inhibition [1] | inhibition [2]
22 | Cc1ccc2c(c1)c(-c1ccccc1)c(-c1ccccc1)n2CC(O)CN1CCN(CCO)CC1 (stereo not drawn) | 23.8% (inactive) | 13.1%
23 | COC(=O)c1c(-c2ccc(Cl)cc2)csc1NC(=O)c1c(F)c(F)c(F)c(F)c1F | 91.1% (active) | 87.2%
24 | Cc1ccc2sc(N(CCCn3ccnc3)C(=O)c3ccco3)nc2c1C | 98.6% (active) | 98.1%
25 | CC(C(=O)Oc1cccc2cccnc12)N1C(=O)C2C3C=CC(C4CC34)C2C1=O (stereo not drawn) | 100% (active) | 101%
26 | Cc1c(C)n2c3c(=O)[nH]c(=O)n(C)c3nc2n1-c1ccccc1O | 97.2% (active) | 92.8%
27 | COC(=O)CSc1nnc(-c2ccc(Cl)cc2)o1 | 61.4% (active) | 85%
28 | COc1ccc2nc(C)cc(SCC(=O)OC(C)C)c2c1 | 89.3% (active) | 99.6%
29 | Cc1nc2c(-c3ccc(Cl)cc3)cnn2c(N)c1-c1ccccc1 | 13.8% (inactive) | -1.8%
30 | COC(=O)c1c2c(n3ccc(C)cc13)C(=O)c1ccccc1C2=O | 99.2% (active) | 98.8%
31 | Clc1ccc(OCCCNCc2ccccc2)c2ccccc12 | -2.3% (inactive) | -30%
32 | C=CCn1c(=NC(=O)c2ccc([N+](=O)[O-])s2)sc2cc(S(N)(=O)=O)ccc21 | 59.9% (active) | 94.9%
33 | Cc1cccc(N2CCN(c3ncnc4sc5c(c34)CCCC5)CC2)n1 | 7.93% (inactive) | -17.2%
34 | COC(=O)c1ccc(CSc2nnc(-c3ccncc3)o2)o1 | 14.3% (active) | 39.6%
35 | CCCOc1ccccc1NC(=O)Nc1ccc(Cl)c(Cl)c1 | 0.884% (inactive) | -14.7%
36 | CC(C)OC(=O)COc1ccc2cc(-c3ccccc3)c(=O)oc2c1 | 61.1% (active) | 80.6%
37 | Cc1cc(C(C)(C)C)ccc1OCCOCCn1ccnc1 | 99.2% (active) | 100%
38 | O=C(/C=C/c1ccco1)Nc1nc(-c2ccccn2)cs1 | 88.5% (active) | 89%
39 | O=C(CCNc1ccc(Cl)c(C(F)(F)F)c1)c1cccs1 | 10.9% (active) | 35.4%
40 | CC12CC3CC(C)(C1)CC(CNCc1ccccc1O)(C3)C2 | 98.9% (active) | 99.3%
41 | CCOC(=O)Cn1cc(C=C(C#N)c2nc3ccc(OC)cc3[nH]2)c2ccccc21 | -3.18% (inactive) | 0.813%
42 | O=C(Oc1ccc(Cl)cc1)c1ccc(N2CCOCC2)c([N+](=O)[O-])c1 | 4.2% (inactive) | 24.6%

Row | SMILES | inhibition [1] | inhibition [2]
43 | CCOC(=O)c1cnc(-n2nc(C)cc2C)nc1Nc1ccc(OC)cc1 | 54% (active) | 30.7%
44 | COC(=O)CSc1ccc(C#N)c(SCC(=O)OC)c1 | -1.74% (active) | 42.7%
45 | O=C(Oc1ccccc1)c1cccc2cccnc12 | 99.7% (active) | 101%
46 | COC(=O)C(C)Oc1ccc(-c2nccc(-c3cccs3)n2)cc1 (stereo not drawn) | 43.6% (active) | 69.4%
47 | O=C(Nc1nnc(-c2ccc(Cl)cc2)o1)c1ccccc1Br | 12.4% (active) | 44.2%
48 | COc1ccc(C2=CC(c3c(C)nn(-c4ccccc4)c3Cl)n3nnnc3N2)cc1OC (stereo not drawn) | 99.1% (active) | 93.4%
49 | O=C(c1cccc(Cl)c1)N1N=C(c2ccc(Cl)cc2)CC1(O)C(F)(F)F (stereo not drawn) | 7.75% (inactive) | 23.1%
50 | O=C(CC12CC3CC(CC(C3)C1)C2)Nc1ccc(N2CCOCC2)c(Cl)c1 | 33.8% (active) | -14.8%
51 | CCC(C)c1ccc(OCCCCn2ccnc2)cc1 (stereo not drawn) | 100% (active) | 100%
52 | CCn1c(C=Cc2ccc([N+](=O)[O-])o2)nc2ccc(I)cc2c1=O | 36.1% (active) | 34.3%
53 | CCCC(=O)OCCNc1cc(SCc2ccco2)c2nonc2c1[N+](=O)[O-] | 22% (inactive) | 21%
54 | C#CCOCCOCCOCCNc1nc(N2CCN(C(=O)[C@H](Cc3cc4ccccc4[nH]3)n3cc([C@@H](N)CC(C)C)nn3)CC2)nc(N2CCN(C(=O)[C@H](Cc3cc4ccccc4[nH]3)n3cc([C@@H](N)CC(C)C)nn3)CC2)n1 | 68% (active) | 50.3%
55 | CC(=O)Oc1cc2c(cc1Cl)C1(CC(c3ccccc3Cl)O2)CC(C)(C)NC(=S)N1 (stereo not drawn) | -2.34% (inactive) | -4.82%
56 | COc1cccc(OCCNC(=O)c2cc([N+](=O)[O-])cc([N+](=O)[O-])c2)c1 | 98.1% (active) | 95.3%
57 | Cc1c(Cc2ccc(Cl)cc2)c(NCCCN(C)C)n2c(nc3ccccc32)c1C#N | 14.4% (inactive) | -9.38%
58 | O=C(CSc1ccc(Cl)cc1)Nc1ccc(Br)cn1 | 2.64% (active) | 38%
59 | CC(C)CC(=O)NC(c1ccc(Cl)cc1Cl)c1c(O)ccc2ccccc12 (stereo not drawn) | 5.28% (inactive) | 21%
60 | COc1ccc(CNC(=O)c2c(C)nc3ccccn23)cc1 | 99.4% (active) | 100%
61 | O=C(NCCC12CC3CC(CC(C3)C1)C2)c1ccc(Br)cc1 | 98.8% (active) | 94.1%
62 | CCOC(=O)c1sc(NC(=O)c2c(F)c(F)c(F)c(F)c2F)c(C(=O)OCC)c1C | 93.8% (active) | 88.9%
63 | CCc1cccc2sc(N(CCCn3ccnc3)C(=O)c3cccs3)nc12 | 88.1% (active) | 97.7%

Row | SMILES | inhibition [1] | inhibition [2]
64 | COC(=O)C(C)Oc1ccc2c(=O)c(-c3ccc(Br)cc3)c(C)oc2c1 (stereo not drawn) | 32.6% (active) | 92.3%
65 | CCOC(=O)CSc1cc(C)nc2ccc(C)cc12 | 96.8% (active) | 99.3%
66 | COc1ccc(Cn2c(=O)c3c(n4cnnc24)-c2ccccc2CC32CCCCC2)cc1 | 21.7% (inactive) | 2.83%
67 | O=[n+]1c2ccccc2n([O-])c2ccccc21 | 98.3% (active) | 98.8%
68 | O=C(CC12CC3CC(CC(C3)C1)C2)Nc1ccc(F)c(Cl)c1 | 98.3% (active) | 95.1%
69 | CSc1nc2nc3c(c(=O)n2[nH]1)CCCC3 | 23.8% (active) | 41.7%
70 | O=c1[nH]c(C=Cc2cccc3ccccc23)nc(O)c1[N+](=O)[O-] | 3.53% (inactive) | 9.27%
71 | Cc1cc(OCCn2ccnc2)ccc1Cl | 89.5% (active) | 90.8%
72 | Cc1ccc(S/C=C\C(=O)c2ccccc2)cc1 | 36.8% (active) | 37.6%
73 | CC(=NNc1nc(C)c(C)s1)c1ccc(Br)cc1 | 96.2% (active) | 89.4%
74 | COC(=O)c1sccc1NC(=O)c1c(F)c(F)c(F)c(F)c1F | 99.1% (active) | 97.7%
75 | CC(C)Cn1c(N2CCN(Cc3ccc(Cl)c(Cl)c3)CC2)nc2c1c(=O)[nH]c(=O)n2C | 7.43% (active) | 34.1%
76 | N#Cc1c(SCC(N)=O)nsc1SCc1ccccc1Cl | 20.8% (active) | 61.7%
77 | COC(=O)CSc1ncnc2c1cnn2-c1ccc(F)cc1 | 27.3% (active) | 86.2%
78 | CCOC(=O)CN(C#N)c1nc(N(C)C)nc(N(C)C)n1 | 98.5% (active) | 98.9%
79 | CC(=O)c1ccc(NC(=O)NC(C)C23CC4CC(CC(C4)C2)C3)cc1 (stereo not drawn) | 98.3% (active) | 94.8%
80 | CC(=O)c1cccc(Nc2nc(-c3ccccn3)cs2)c1 | 70.5% (active) | 74.6%
81 | Cc1[nH]c2ccccc2c1SCCNC(=O)c1cc2ccccc2oc1=O | 5.93% (inactive) | 16.9%
82 | CCOC(=O)COc1ccc2c(C#N)c3ccccn3c2c1 | -0.849% (inactive) | 22.1%
83 | Cc1ccc(C(=O)Nc2nnc(C3=COCCO3)o2)cc1 | 11.3% (inactive) | -5.11%
84 | CCOC(=O)CSc1nnc(-c2ccc(OC)cc2OC)o1 | 42.1% (active) | 70.4%
